Measured values taken from PubChem BioAssay AID1159580 (chemical genetic matrix, 2015).
Values joined by “and” are separate entries in the source; they are usually repeats but may differ in a detail not shown here. Equal values may be shown once. Among all 5,500 compounds or so, about 2,000 (36%) were called active. Another 18% or so got no clear call; they are omitted. Rule as the data show it: active = normalized growth mostly below about 0.91 (no sharp cut-off); inconclusive = no clear call, values can overlap the other calls; inactive = mostly above about 0.92. Some of the results follow.

Experiment: chemical genetic growth profiling, strain panel (AID 1159580);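 also: tested at 20 µM; growth read once vehicle control cultures reached saturation at 30 °C; 1 = growth at the plate median or of vehicle wells; lower values mean less growth of the strain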
Details: S. cerevisiae deletion strains, growth OD

Measured: normalized growth

CC(C)c1ccc2c(c1)CCC1C(C)(C(N)=O)CCCC21C (stereo unspecified)
inactive: locus YAL013W, strain DEP1, stronger effect = lower value 0.923 | locus YAL021C, strain ccr4, stronger effect = lower value 1.01 | locus YAL026C, strain drs2, stronger effect = lower value 0.916 | locus YAL030W, strain snc1, stronger effect = lower value 0.966 | locus YBL061C, strain skt5, stronger effect = lower value 0.951 | locus YBR009C, strain hhf1, stronger effect = lower value 0.947 | locus YBR021W, strain FUR4, stronger effect = lower value 1.02 | locus YBR023C, strain chs3, stronger effect = lower value 0.916 | locus YBR171W, strain sec66, stronger effect = lower value 0.952 | locus YBR229C, strain ROT2, stronger effect = lower value 0.983 | locus YBR231C, strain swc5, stronger effect = lower value 0.993 | locus YBR279W, strain paf1, stronger effect = lower value 0.992 | locus YCL011C, strain gbp2, stronger effect = lower value 0.941 | locus YCL016C, strain dcc1, stronger effect = lower value 0.94 | locus YCL029C, strain bik1, stronger effect = lower value 0.969 | locus YCL061C, strain MRC1, stronger effect = lower value 0.953 | locus YCL069W, strain vba3, stronger effect = lower value 0.969 | locus YCR088W, strain abp1, stronger effect = lower value 0.958 | locus YDL005C, strain med2, stronger effect = lower value 0.954 | locus YDL035C, strain GPR1, stronger effect = lower value 0.88 | locus YDL040C, strain nat1, stronger effect = lower value 0.976 | locus YDL101C, strain DUN1, stronger effect = lower value 0.946 | locus YDL134C, strain PPH21, stronger effect = lower value 0.898 | locus YDL185W, strain tfp1, stronger effect = lower value 0.991 | locus YDR001C, strain nth1, stronger effect = lower value 0.948 | locus YDR069C, strain doa4, stronger effect = lower value 0.989 | locus YDR101C, strain arx1, stronger effect = lower value 0.937 | locus YDR159W, strain sac3, stronger effect = lower value 0.895 | locus YDR162C, strain NBP2, stronger effect = lower value 0.872 | locus YDR195W, strain ref2 0.922 | locus YDR297W, strain sur2, stronger effect = lower value 0.968 | locus YDR318W, strain mcm21, stronger effect = lower value 0.931 | locus YDR334W, strain swr1, stronger effect = lower value 0.965 | locus YDR335W, strain msn5, stronger effect = lower value 0.976 | locus YDR388W, stronger effect = lower value 0.972 | locus YDR502C, strain sam2, stronger effect = lower value 0.926 | locus YEL003W, strain gim4, stronger effect = lower value 0.971 | locus YEL037C, strain rad23, stronger effect = lower value 0.973 | locus YEL061C, strain CIN8 (second series), stronger effect = lower value 0.96 | locus YEL061C, strain CIN8, stronger effect = lower value 0.962 | locus YER015W, strain faa2, stronger effect = lower value 0.982 | locus YER016W, strain bim1, stronger effect = lower value 0.967 | locus YER110C, stronger effect = lower value 0.995 | locus YER111C, strain swi4, stronger effect = lower value 0.936 | locus YER155C, strain BEM2 (second series), stronger effect = lower value 0.955 | locus YFR010W, strain ubp6, stronger effect = lower value 0.957 | locus YGL078C, strain dbp3, stronger effect = lower value 0.964 | locus YGL167C, strain pmr1, stronger effect = lower value 0.945 | locus YGL173C, strain kem1, stronger effect = lower value 0.951 | locus YGL227W, strain vid30, stronger effect = lower value 0.965 | locus YGL240W, strain doc1, stronger effect = lower value 0.963 | locus YGL248W, strain PDE1, stronger effect = lower value 0.926 | locus YGL253W, strain hxk2, stronger effect = lower value 0.951 | locus YGR135W, strain pre9, stronger effect = lower value 0.932 | locus YGR252W, strain gcn5, stronger effect = lower value 0.857 | locus YHR013C, strain ard1, stronger effect = lower value 1.09 | locus YHR027C, strain rpn1, stronger effect = lower value 0.979 | locus YHR079C, strain IRE1 (second series), stronger effect = lower value 0.974 | locus YHR094C, strain hxt1, stronger effect = lower value 1 | locus YHR129C, strain ARP1, stronger effect = lower value 0.941 | locus YHR200W, strain rpn10, stronger effect = lower value 0.945 | locus YIL066C, strain RNR3, stronger effect = lower value 0.902 | locus YIL073C, strain SPO22, stronger effect = lower value 0.833 | locus YIL125W, strain kgd1, stronger effect = lower value 0.939 | locus YIR030C, strain dcg1, stronger effect = lower value 0.97 | locus YJL092W, strain hpr5, stronger effect = lower value 0.956 | locus YJL095W, strain BCK1 (second series), stronger effect = lower value 0.966 | locus YJL115W, strain asf1, stronger effect = lower value 0.976 | locus YJL129C, strain trk1, stronger effect = lower value 0.905 | locus YJL134W, strain LCB3, stronger effect = lower value 0.983 | locus YJL154C, strain vps35, stronger effect = lower value 0.961 | locus YJL164C, strain tpk1, stronger effect = lower value 0.941 | locus YJL166W, strain qcr8, stronger effect = lower value 0.965 | locus YJL168C, strain set2, stronger effect = lower value 0.993 | locus YJL187C, strain SWE1 (second series), stronger effect = lower value 0.924 | locus YJL187C, strain SWE1, stronger effect = lower value 0.968 | locus YJR043C, strain POL32, stronger effect = lower value 0.941 | locus YJR066W, strain TOR1, stronger effect = lower value 0.936 | locus YKL068W, stronger effect = lower value 0.965 | locus YKL085W, strain MDH1 (second series), stronger effect = lower value 0.944 | locus YKL085W, strain MDH1, stronger effect = lower value 0.944 | locus YKL160W, strain elf1, stronger effect = lower value 0.952 | locus YKL190W, strain CNB1, stronger effect = lower value 0.969 | locus YKR026C, strain gcn3, stronger effect = lower value 0.969 | locus YKR091W, strain srl3, stronger effect = lower value 0.963 | locus YLL001W, strain dnm1, stronger effect = lower value 0.926 | locus YLL026W, stronger effect = lower value 0.976 | locus YLL041C, strain sdh2, stronger effect = lower value 0.96 | locus YLR027C, strain aat2, stronger effect = lower value 0.979 | locus YLR058C, strain SHM2, stronger effect = lower value 0.949 | locus YLR102C, strain apc9, stronger effect = lower value 0.986 | locus YLR221C, strain rsa3, stronger effect = lower value 0.916 | locus YLR258W, strain gsy2, stronger effect = lower value 0.966 | locus YLR268W, strain sec22, stronger effect = lower value 0.917 | locus YLR320W, strain mms22, stronger effect = lower value 0.911 | locus YLR342W, strain FKS1, stronger effect = lower value 0.946 | locus YLR357W, strain rsc2, stronger effect = lower value 0.952 | locus YLR370C, strain arc18, stronger effect = lower value 0.952 | locus YLR384C, strain iki3, stronger effect = lower value 0.954 | locus YML016C, strain PPZ1, stronger effect = lower value 0.977 | locus YML032C, strain rad52, stronger effect = lower value 0.954 | locus YML120C, strain ndi1, stronger effect = lower value 0.939 | locus YML124C, strain tub3, stronger effect = lower value 0.972 | locus YMR058W, strain fet3, stronger effect = lower value 0.958 | locus YMR078C, strain ctf18, stronger effect = lower value 0.984 | locus YMR125W, strain sto1, stronger effect = lower value 0.954 | locus YMR129W, stronger effect = lower value 0.952 | locus YMR205C, strain PFK2, stronger effect = lower value 0.894 | locus YMR223W, strain ubp8, stronger effect = lower value 0.929 | locus YMR231W, strain pep5, stronger effect = lower value 0.98 | locus YMR263W, strain SAP30, stronger effect = lower value 0.943 | locus YNL067W, strain RPL9B, stronger effect = lower value 0.935 | locus YNL128W, strain TEP1, stronger effect = lower value 0.925 | locus YNL183C, strain NPR1, stronger effect = lower value 0.9 | locus YNL209W, strain ssb2, stronger effect = lower value 0.974 | locus YNL248C, strain rpa49, stronger effect = lower value 0.942 | locus YNL250W, strain rad50, stronger effect = lower value 0.97 | locus YNL271C, strain bni1, stronger effect = lower value 0.951 | locus YNL307C, strain MCK1, stronger effect = lower value 0.942 | locus YNL322C, strain KRE1 (second series), stronger effect = lower value 0.937 | locus YNR049C, strain mso1, stronger effect = lower value 0.969 | locus YOL012C, strain htz1 1.06 | locus YOL147C, strain pex11, stronger effect = lower value 0.965 | locus YOR001W, strain rrp6, stronger effect = lower value 0.973 | locus YOR069W, strain VPS5, stronger effect = lower value 0.966 | locus YOR070C, strain gyp1, stronger effect = lower value 0.955 | locus YOR080W, strain dia2, stronger effect = lower value 0.964 | locus YOR083W, strain WHI5, stronger effect = lower value 0.917 | locus YOR106W, strain vam3, stronger effect = lower value 0.955 | locus YOR136W, strain idh2, stronger effect = lower value 0.962 | locus YOR144C, strain elg1, stronger effect = lower value 0.956 | locus YOR231W, strain MKK1, stronger effect = lower value 0.891 | locus YOR265W, strain rbl2, stronger effect = lower value 0.965 | locus YOR270C, strain vph1, stronger effect = lower value 0.984 | locus YOR290C, strain snf2, stronger effect = lower value 0.902 | locus YOR316C, strain cot1, stronger effect = lower value 0.983 | locus YPL078C, strain atp4, stronger effect = lower value 0.946 | locus YPL106C, strain sse1, stronger effect = lower value 0.93 | locus YPL240C, strain hsp82, stronger effect = lower value 0.966 | locus YPL241C, strain CIN2, stronger effect = lower value 0.98 | locus YPL256C, strain CLN2, stronger effect = lower value 0.838 | locus YPR119W, strain clb2, stronger effect = lower value 0.942 | locus YPR141C, strain kar3, stronger effect = lower value 0.968 | locus YPR163C, strain tif3, stronger effect = lower value 0.966 | locus YPR167C, strain met16, stronger effect = lower value 0.985 | strain wtn01, stronger effect = lower value 0.922
0.815 (active) and 0.881 (inactive): locus YHR030C, strain SLT2, stronger effect = lower value
active: locus YDL074C, strain BRE1, stronger effect = lower value 0.76 | locus YDL192W, strain arf1, stronger effect = lower value 0.831 | locus YDR137W, strain rgp1, stronger effect = lower value 0.679 | locus YDR392W, strain spt3, stronger effect = lower value 0.627 | locus YER155C, strain BEM2, stronger effect = lower value 0.89 | locus YER167W, strain BCK2, stronger effect = lower value 0.898 | locus YGL086W, strain mad1, stronger effect = lower value 0.894 | locus YGR229C, strain SMI1, stronger effect = lower value 0.654 | locus YHR079C, strain IRE1, stronger effect = lower value 0.848 | locus YHR142W, strain chs7, stronger effect = lower value 0.801 | locus YKL009W, strain mrt4, stronger effect = lower value 0.856 | locus YKR001C, strain vps1, stronger effect = lower value 0.78 | locus YLR039C, strain RIC1, stronger effect = lower value 0.569 | locus YLR113W, strain HOG1, stronger effect = lower value 0.78 | locus YLR262C, strain YPT6 (second series), stronger effect = lower value 0.734 | locus YLR262C, strain YPT6, stronger effect = lower value 0.498 | locus YLR330W, strain CHS5, stronger effect = lower value 0.909 | locus YLR342W, strain FKS1 (second series), stronger effect = lower value 0.645 | locus YLR371W, strain rom2, stronger effect = lower value 0.671 | locus YLR418C, strain cdc73, stronger effect = lower value 0.76 | locus YMR307W, strain GAS1, stronger effect = lower value 0.418 | locus YNL071W, strain lat1, stronger effect = lower value 0.916 | locus YNL233W, strain BNI4, stronger effect = lower value 0.792 | locus YNL298W, strain CLA4, stronger effect = lower value 0.887 | locus YNR052C, strain pop2, stronger effect = lower value 0.847 | locus YOR061W, strain CKA2, stronger effect = lower value 0.885 | locus YOR184W, strain ser1, stronger effect = lower value 0.703 | locus YPL051W, strain arl3, stronger effect = lower value 0.915
0.695 (active) and 0.911 (inactive): locus YJL095W, strain BCK1, stronger effect = lower value
